Bioassay records from PubChem BioAssay.
Shown are actives, neighbours in structure and some others; about 11% of the full set was active somewhere.
USP28 block: human USP28 deubiquitinase inhibition. Q96RU2. purified USP28, Ub-rhodamine cleavage fluorescence, 30 min. inhibition, % at 25 µM. 47,000 compounds, 3% hits
Target sequence (Q96RU2 whole entry, looked up): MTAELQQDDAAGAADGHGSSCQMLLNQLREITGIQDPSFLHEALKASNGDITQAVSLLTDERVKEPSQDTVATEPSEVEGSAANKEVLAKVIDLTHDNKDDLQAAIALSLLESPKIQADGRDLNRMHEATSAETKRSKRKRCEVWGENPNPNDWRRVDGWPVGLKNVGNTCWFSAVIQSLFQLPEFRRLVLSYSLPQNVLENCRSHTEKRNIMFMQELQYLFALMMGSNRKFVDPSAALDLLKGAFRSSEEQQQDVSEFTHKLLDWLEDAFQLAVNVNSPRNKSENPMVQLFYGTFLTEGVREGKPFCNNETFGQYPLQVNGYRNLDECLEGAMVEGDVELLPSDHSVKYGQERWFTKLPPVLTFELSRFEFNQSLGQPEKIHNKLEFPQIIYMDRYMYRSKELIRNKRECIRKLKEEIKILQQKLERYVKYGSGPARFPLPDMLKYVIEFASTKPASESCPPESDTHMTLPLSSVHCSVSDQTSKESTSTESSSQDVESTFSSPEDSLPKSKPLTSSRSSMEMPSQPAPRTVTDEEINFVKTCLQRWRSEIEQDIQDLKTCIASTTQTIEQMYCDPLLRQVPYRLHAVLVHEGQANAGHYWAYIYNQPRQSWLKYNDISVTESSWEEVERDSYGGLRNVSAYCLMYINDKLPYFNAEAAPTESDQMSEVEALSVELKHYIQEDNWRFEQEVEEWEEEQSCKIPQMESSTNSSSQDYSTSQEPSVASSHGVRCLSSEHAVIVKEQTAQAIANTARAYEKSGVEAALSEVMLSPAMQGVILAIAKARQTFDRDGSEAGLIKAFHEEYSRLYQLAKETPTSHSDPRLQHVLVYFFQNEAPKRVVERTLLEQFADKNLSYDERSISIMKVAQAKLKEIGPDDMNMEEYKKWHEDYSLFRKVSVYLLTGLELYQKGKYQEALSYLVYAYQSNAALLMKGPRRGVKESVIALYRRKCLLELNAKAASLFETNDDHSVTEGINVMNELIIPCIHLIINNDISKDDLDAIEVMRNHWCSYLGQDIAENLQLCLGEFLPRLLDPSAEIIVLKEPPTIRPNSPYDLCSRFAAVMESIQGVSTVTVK
USP17 inh: inhibitors of human USP17 deubiquitinase | A8MUK1 | purified USP17, Ub-rhodamine cleavage fluorescence, 3 h | inhibition, % at 50 µM | 47,000 compounds, 6.5% hits
USP30 block: human USP30 deubiquitinase inhibition | AID 1645860 | Q70CQ3 | inhibition, % at 25 µM | purified USP30, Ub-rhodamine cleavage fluorescence | 47,000 compounds, 5.3% hits
Active calls of the source: *; i = inactive; . = not tested or not shown. No stated cut-off is given here; in the data, active means inhibition above about 30%; inactive means the rest.

SMILES	USP28 block	USP17 inh	USP30 block
COc1ccc(S(=O)(=O)N(CC(=O)Nc2cccnc2)c2ccc(F)cc2)cc1OC	14.1	6.4	11.0
O=C(Nc1ccc(-c2nc3ccccc3o2)cc1)c1ccc(S(=O)(=O)N2CCc3ccccc3C2)cc1	4.3	34.6*	34.2*
Cc1c(S(=O)(=O)Nc2ccccc2F)cc(C(=O)N2CCCC2)n1C	-3.8	-4.2	-15.7
O=C(CCCC(=O)c1ccccc1)Nc1ccc(F)cc1	13.5	55.7*	-0.4
O=C(Cn1c(=O)[nH]c2c(-c3ccccc3)c[nH]c2c1=O)NCc1ccc(Cl)cc1	-8.6	-9.6	-11.2
Cc1noc(-c2nn(C)c3c2CN(C(=O)C(C)Oc2cccc(Cl)c2)CC3)n1 (configuration not stated)	-5.9	-4.5	-45.9
O=c1c(CN2CCC3(CC2)Nc2ccccc2C2=NCCN23)coc2ccccc12	-1.1	5.9	-29.3
CC(C)(C)C(=O)Cn1c(=O)n(Cc2ccc3c(c2)OCO3)c(=O)c2ccc(C(=O)NC3CCCCC3)cc21	-4.1	0.0	2.3
Cc1cc2cc3c(cc2n2c(=O)n(CCN4CCCC4)nc12)OCO3	10.4	47.4*	41.5*
CCC(C(=O)N1CCN(c2c(C)nn(C3CCS(=O)(=O)C3)c2C)CC1)c1ccccc1 (configuration not stated)	1.6	2.2	-63.8
Cc1ccc(-c2cnc([C@@H]3COCCN3Cc3csnn3)[nH]2)cc1	3.2	-37.9	-10.1
COc1ccc(-n2nnc(C(=O)Nc3ccc(F)cc3)c2C)cc1	3.9	50.2*	16.9
Cc1nnc(-c2cn(CC(=O)N3CCc4ccccc43)c3ccccc23)o1	0.7	29.3	-7.3
O=C1NCc2ccccc2CC12CCCCN2Cc1cc(O)cc(O)c1 (configuration not stated)	-15.0	-22.9	-32.4
COc1ccccc1C1Cn2c(C)cnc2CN1Cc1cn[nH]c1C (configuration not stated)	.	8.3	.
Cc1nn(-c2ccccc2)c(C)c1S(=O)(=O)Nc1ccccc1F	0.2	2.9	5.4
Cc1cc(C)cc(N2C(N)=NC(N)=NC2c2ccccc2F)c1 (configuration not stated)	13.2	17.4	36.9*
O=C(CN1C(=O)c2ccccc2Sc2ccc(C(=O)N3CCCC3)cc21)NCc1ccco1	-26.2	-0.1	-133.7
COc1ccnc2c1c(=O)n(CC(=O)N1CCCCCC1)c(=O)n2C	-2.7	9.1	4.1
O=S(=O)(c1ccc(S(=O)(=O)N2CCCCC2c2cccnc2)cc1)N1CCOCC1 (configuration not stated)	-5.3	-6.2	-15.6
Cc1ccc(CS(=O)Cc2ccc(C(=O)NCc3ccc4c(c3)OCO4)o2)cc1 (configuration not stated)	-0.5	-13.2	-3.8
CC1CCN(C(CNC(=O)c2ccccc2)c2ccco2)CC1 (configuration not stated)	-13.1	-38.0	-40.4
COc1ccc2[nH]cc(C(=O)c3ccc(F)cc3)c(=O)c2c1	.	8.8	.
COc1ccc(-c2n[nH]c(-c3nc4ccccc4c(=O)[nH]3)n2)cc1	.	-167.7	.
CC(C)(C)OC(=O)N1CCn2c(nnc2C2CCCN2C(=O)c2ccccc2)C1 (configuration not stated)	.	8.2	.
SMILES	USP28 block	USP17 inh	USP30 block
Cc1ccc(CNc2nc3ccccc3n2CCN(C)C)o1	-27.8	-30.4	-145.8
CNc1nc2c(c(=O)n1C)CCN(S(=O)(=O)c1ccc(C(F)(F)F)cc1)C2	1.4	-7.4	-36.9
CC(C)c1ccc(/C=C/C(=O)N2CCc3ccccc3C2)cc1	28.8	53.8*	35.6*
COc1ccc(-n2nnc(C(=O)Nc3cccc(F)c3)c2C)cc1	17.8	48.1*	27.0
COc1ccc(Cl)c2sc(N3CCN(C(=O)c4ccn(C)n4)CC3)nc12	11.4	47.1*	-34.2
CN(C)[C@@H]1CN(Cc2ccc(O)cc2)C[C@H]1c1cn(C)c2ccccc12	6.7	1.3	6.6
O=C1[C@H]2Cc3c([nH]c4ccccc34)C(c3cccc4ccccc34)N2C(=O)CN1Cc1ccccc1F (some centres not stated)	-32.5	-33.9	-86.4
O=C(Nc1nc2c(s1)CCC2)C1CCN(S(=O)(=O)c2ccc3c(c2)CCCC3)CC1	49.7*	19.9	-102.1
Cc1ncccc1Oc1nccnc1C1CCCNC1 (configuration not stated)	-0.2	14.5	15.5
COc1ccccc1NC(=O)c1ccc(-c2csc(C)n2)cc1	.	41.1*	.
CN(C)c1cc(-n2cnc(C(=O)Nc3ccccc3)c2)ncn1	9.0	17.1	26.0
Cc1ccc(NC(=O)c2nnn(-c3cccc(F)c3)c2C)cc1	9.5	5.4	42.7*
COc1ccc(CCNC(=O)CCCCn2c(=O)c3ccccc3n(Cc3cccc(Cl)c3)c2=O)cc1OC	20.7	34.4*	52.5*
O=[N+]([O-])c1ccc2c(c1)nc1n2CCN(Cc2ccco2)C1	42.7*	60.8*	41.9*
O=C(NC1CCCCC1)c1cccc(COc2ccc3c(c2)CCC3)c1	-7.6	3.7	-12.8
O=C(Nc1nnc(-c2ccc(Br)cc2)o1)C(c1ccccc1)c1ccccc1	12.2	6.3	17.4
COc1ccc(NC(=O)CCCCn2c(=O)c3ccccc3n(Cc3cccc([N+](=O)[O-])c3)c2=O)cc1	16.8	33.2*	10.5
Cc1nc(-c2cccc(NC(=O)c3ccccc3)c2)cs1	3.7	-13.6	-21.9
Cc1noc(C2CN(C(=O)/C=C/c3ccc4c(c3)OCO4)C2)n1	10.7	5.2	32.6*
COc1ccc(C2CC(=O)Nc3c2sc(C(=O)O)c3-c2ccc(C)cc2)cc1 (configuration not stated)	7.2	2.4	24.4
COc1ccc2c(C)c(CCC(=O)N3CC[C@@]4(O)CCCC[C@H]4C3)c(=O)oc2c1	6.4	2.3	14.5
CC(C)(CNc1nn2cnnc2c2ccccc12)N1CCOCC1	9.3	12.0	13.0
O=c1ccc(-c2noc(Cc3c(F)cccc3Cl)n2)c[nH]1	93.1*	16.2	26.6
O=C(Nc1ccncc1NC(=O)c1cccc(C(F)(F)F)c1)c1cccc(C(F)(F)F)c1	-3.8	16.7	6.0
CC(Oc1ccc([N+](=O)[O-])cc1)C1(C)OCCO1 (configuration not stated)	2.1	-6.5	21.2
SMILES	USP28 block	USP17 inh	USP30 block
Cc1oc2ccc(NS(=O)(=O)c3ccc(F)cc3)cc2c1C(=O)OCc1ccccc1	60.3*	5.9	25.6
COc1ccccc1CNC(=O)CN=C1NS(=O)(=O)C(c2ccc(C)c(C)c2)=C1C	6.2	-42.3	-19.6
Cc1ccc(CNC(=O)c2ccc(N3CCCC3)c(NC(=O)Nc3cccc(C)c3)c2)cc1	11.0	6.1	17.0
N#Cc1cccc(NC(=O)Nc2cccn(Cc3ccc(F)cc3)c2=O)c1	74.1*	74.1*	37.9*
Cc1cccc(NC(=O)Nc2ccc(C)n(CC(=O)N3CCC4(CC3)OCCO4)c2=O)c1	4.2	1.3	17.6
COc1ccc2nc(N3C(=O)c4oc5ccccc5c(=O)c4C3c3ccc([N+](=O)[O-])cc3)sc2c1 (configuration not stated)	-29.6	2.6	-89.4
c1ccc(CCN2CCn3c(nc4ccccc43)C2)cc1	-226.2	-156.2	i
Cc1ccc2c(c1)OCC(=O)N2Cc1nc(-c2ccccc2)no1	29.4	44.6*	26.5
CSc1ncc(C(=O)NC2CC2)c(-c2ccccc2)n1	3.7	3.9	0.4
